Inconclusive results are not listed. A call without a number means that no potency is given here. Calls of active or inactive are those of the source. The call rests on the fitted dose curve; in most records, active means well fitted inhibition curve with a large enough effect; inconclusive means small, poorly fitted or top-dose-only effect, or effect the other way; inactive means flat fitted curve, though single readings scatter.

Sequence of ATP-dependent 6-phosphofructokinase (Trypanosoma brucei brucei) (O15648 whole entry, looked up): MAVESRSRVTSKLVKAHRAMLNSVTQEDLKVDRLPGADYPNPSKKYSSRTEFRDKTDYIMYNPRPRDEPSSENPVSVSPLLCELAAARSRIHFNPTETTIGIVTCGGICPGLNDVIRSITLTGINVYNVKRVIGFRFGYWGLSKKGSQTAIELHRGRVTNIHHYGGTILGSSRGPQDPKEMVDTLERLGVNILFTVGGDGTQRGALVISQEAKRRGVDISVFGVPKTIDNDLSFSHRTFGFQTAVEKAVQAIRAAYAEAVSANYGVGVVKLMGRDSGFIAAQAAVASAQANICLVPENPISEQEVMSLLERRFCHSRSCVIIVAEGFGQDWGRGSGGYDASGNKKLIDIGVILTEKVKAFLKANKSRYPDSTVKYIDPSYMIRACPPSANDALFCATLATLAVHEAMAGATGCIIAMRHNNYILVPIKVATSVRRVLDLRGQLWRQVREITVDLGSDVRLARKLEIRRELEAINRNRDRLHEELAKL

The experiment has as its target ATP-dependent 6-phosphofructokinase (Trypanosoma brucei brucei) (UniProt O15648). Briefly: qHTS Assay to Find Inhibitors of T. brucei phosphofructokinase: hit validation (AID 492961).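 Further: luminescence reports ADP formed as PFK phosphorylates fructose-6-phosphate with ATP.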 Particulars: T. brucei PFK, ADP-Glo luminescence; series mostly up to 51.4 µM. An outline of the steps: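 ADP-Glo luminescence read-out of ADP formed by 1.25 nM PFK from 0.1 mM ATP and 0.5 mM F6P (TEA pH 8.0, 45 min, RT). Compounds titrated; activity normalized to no-enzyme and full-enzyme controls.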
On to `CCCCNC(=O)NS(=O)(=O)c1ccc(N)cc1`, for which the Potency entry is “inactive”.
To `CCCCN=C(N)N=C(N)N` belongs “inactive”; to `C#C[C@]1(O)CC[C@H]2[C@@H]3CCC4=CC(=O)CC[C@@H]4[C@H]3CC[C@@]21CC`, “inactive”.
Turning to `CN(Cc1ccc(C(C)(C)C)cc1)Cc1cccc2ccccc12`, the Potency entry was “inactive”.
As to `CCc1oc2ccccc2c1C(=O)c1cc(Br)c(O)c(Br)c1`, the Potency result is “inactive”.
To `CC(=O)O[C@H]1C[C@@H]2CC[C@@H]3[C@H](CC[C@@]4(C)[C@H]3C[C@H]([N+]3(C)CCCCC3)[C@@H]4OC(C)=O)[C@@]2(C)C[C@@H]1N1CCCCC1` belongs “inactive”; to `CN(C)C(=O)Nc1ccc(Cl)c(Cl)c1`, “inactive”; to `COc1cc(NS(=O)(=O)c2ccc(N)cc2)ncn1`, “inactive”.
As to `COC(=O)C(c1ccccc1Cl)N1CCc2sccc2C1` (configuration not stated), the Potency result is “inactive”.
To `CC(=O)NO` belongs “inactive”.
As for `Oc1ccccc1C=NCc1ccccc1`, the Potency result is “inactive”.
As to `CCCCCCCCCCCCCCCC(=O)O`, the Potency entry is “inactive”.
To `CC(=O)O[C@]1(C(C)=O)CC[C@H]2[C@@H]3C=C(Cl)C4=CC(=O)CC[C@]4(C)[C@H]3CC[C@@]21C` belongs “inactive”; to `CCN(CC)CCOC(=O)C1(c2ccccc2)CCCC1`, “inactive”; to `Cc1nc(-c2ccc(Cl)cc2)oc1COC(C)(C)C(=O)O`, “inactive”.
Regarding `Cc1cc(CC(=O)O)c(C)n1-c1ccc(Cl)cc1`, the Potency entry is “inactive”.
For the compound `O=S(=O)(O)c1ccc(O)cc1`, the Potency entry was “inactive”.
`C/C=C/C=N/NC(=O)c1ccncc1`: the Potency entry is “inactive”.
The entry for `NC1CCN(c2nc3c(cc2F)c(=O)c(C(=O)O)cn3-c2ccc(F)cc2F)C1` (configuration not stated) is “inactive”; for `Oc1ccc(Cl)cc1Cc1cc(Cl)ccc1O` it is “inactive”; for `CN1CCN(c2cc3c(cc2F)c(=O)c(C(=O)O)cn3-c2ccc(F)cc2)CC1` it is “inactive”.
The entry for `O=C(O)P(=O)(O)O` is “inactive”.
As to `COc1cc(C)nc(-n2nc(C)cc2OC)n1`, the Potency result is “inactive”.
Regarding `Cc1cccc(C)c1NC(=O)CN1CCCCCC1`, the Potency entry is “inactive”.
As to `CC(C)CCCC(C)N` (configuration not stated), the Potency entry was “inactive”.
Turning to `Cc1ccc(-c2ncc(Cl)cc2-c2ccc(S(C)(=O)=O)cc2)cn1`, the Potency entry is “inactive”.
Take `NCCNc1cccc2ccccc12`: the Potency result was “inactive”.
Take `CCCCNc1ccc(C(=O)OCCOCCOCCOCCOCCOCCOCCOCCOCCOC)cc1`: the Potency entry is “inactive”.
Turning to `COc1ccc(-c2cc(C(F)F)nn2-c2ccc(S(N)(=O)=O)cc2)cc1F`, the Potency result was “inactive”.
To `CC(=O)Nc1ccc(S(=O)(=O)Nc2ccc([N+](=O)[O-])cc2)cc1` belongs “inactive”; to `CN(CCCN1c2ccccc2CCc2ccccc21)CC(=O)c1ccc(Cl)cc1`, “inactive”; to `O=C(Nc1ccc([N+](=O)[O-])cc1)Nc1ccc([N+](=O)[O-])cc1`, “inactive”.
With `CN1CCC(OC(c2ccccc2)c2ccccc2)CC1`, the Potency entry is “inactive”.
Take `NS(=O)(=O)Cc1noc2ccccc12`: the Potency result is “inactive”.
For the compound `COc1cc([C@H]2Oc3cc([C@H]4Oc5cc(O)cc(O)c5C(=O)[C@@H]4O)ccc3O[C@@H]2CO)ccc1O`, the Potency result is “inactive”.
In the case of `NC(=O)n1c(O)c(C(=O)c2cccs2)c2cc(Cl)ccc21`, the Potency entry is “inactive”.
Regarding `O=C(O)Cc1csc(-c2ccc(Cl)cc2)n1`, the Potency result is “inactive”.

The values are drawn from PubChem BioAssay (NCATS).
